# Shown is part of a subset that was picked to be rich in hits.
# Methyltransferases – Primary Screen for Target Class Profiling of Small Molecule Inhibitors of Methyltransferases. purified enzyme, MTase-Glo SAH luminescence; active compounds read low. calls only at 40 µM. AID 1745853, 2022. 25,000 compounds, 3.9% hits; call rule not given here
#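 Each enzyme was assayed with SAM and its substrate. SAH formation detected by MTase-Glo luminescence; single-point 40 uM screen[…].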
# * = called active by the depositor; i = inactive; + = active, no number. On the % scale 0 is the no-effect control and ±100 the full control effect.
SMILES,Methyltransferases
O=C(c1ccc(-c2ccc(N3CCCCCC3)nc2)cc1)N1CCCC1,i
Cc1nc(C(=O)NC2CC(c3cc(N4CCC(O)C4)ncn3)C2)cs1 (stereo not drawn),i
CCc1nc2c(=O)n(CC(=O)N3CCN(c4cccc(C)c4C)CC3)nc(C)c2s1,i
O=C(CCCc1nnc2n3nc(-c4ccccc4)nc3c3ccccc3n12)NC1CCCCC1,i
CC(C)(O)[C@@H]1CC[C@]2(CO)[C@@H](O)CC[C@](C)(O)[C@H]2[C@@H]1O[C@@H]1O[C@H](CO)[C@@H](O)[C@H](O)[C@H]1O,i
C=CC(=O)Nc1cccc(Nc2nc(Nc3ccc(N4CCN(C(C)=O)CC4)cc3OC)ncc2C(F)(F)F)c1,i
COCCN1CCCC(c2[nH]ccc2C(=O)NCCc2nc3ccccc3[nH]2)C1 (stereo not drawn),i
COCCOc1cc2ncnc(Cl)c2cc1OCCOC,i
COc1cccc(CNc2nc3c(S(=O)(=O)c4ccccc4)nnn3c3ccccc23)c1,i
Cn1c2c(c3ccccc31)C(C(=O)NCc1ccccc1)N(c1cccc(Cl)c1)C(=O)CS2 (stereo not drawn),i
C=C1C(=O)O[C@@H]2C/C(C)=C\C(=O)/C=C(\C)[C@@H](OC(=O)/C(C)=C\C)[C@H](O)[C@@H]12,i
C=CCn1c(=O)c2ccc(C(=O)NC(C)C)cc2n2c(=O)n(CC(N)=O)nc12,i
COCCCNC(=O)N1CCCC(c2[nH]ccc2C(N)=O)C1 (stereo not drawn),i
Cn1c(=O)c2ccc(C(=O)NC3CCCC3)cc2n2c(=O)n(Cc3ccccc3Cl)nc12,i
COc1cc(N2CCC(O)CC2)ccc1Nc1cc(Nc2ccccc2S(=O)(=O)C(C)C)c2cc[nH]c2n1,+
CC(C)(O)C1CC=C(C(=O)OC[C@H]2O[C@@H](OC(=O)C3=CCC(C(C)(C)O)CC3)[C@H](O)[C@@H](O)[C@@H]2O)CC1 (stereo partly drawn),+
Cc1nc(Nc2n[nH]c3c2CN(C(=O)NC(CN(C)C)c2ccccc2)C3(C)C)c2sccc2n1 (stereo not drawn),+
Cc1c(NC(=O)c2ccc(C(C)(C)C)cc2)cccc1-c1cn(C)c(=O)c(Nc2ccc(C(=O)N3CCOCC3)cc2)n1,i
COc1ccccc1N1C(=O)c2cc3ccccc3n2CC1(C)C(=O)NCCC(C)C (stereo not drawn),i
CCN1CCN(CCNC(=O)c2cc3n(n2)CC(C)(C(=O)NC2CCCCC2)N(C)C3=O)CC1 (stereo not drawn),i
CCOc1ccc(-c2cc3c(=O)n(CCNC(=O)c4cnccn4)ccn3n2)cc1,i
Cc1cc(C)cc(NC(=O)CSc2nnc3n(CCC(C)C)c(=O)c4ccccc4n23)c1,i
CCC(C(=O)NC1CC1)n1ccc2cc(S(=O)(=O)N3CCCCC3)ccc21 (stereo not drawn),i
CC(C)CCNC(=O)CCc1nnc2n(Cc3ccc(F)cc3)c(=O)c3ccccc3n12,i
C=CC(=O)Nc1cccc(Oc2nc(Nc3ccc(N4CCN(C)CC4)cc3)ncc2Cl)c1,+
SMILES,Methyltransferases
CCCCc1ccc(NC(=O)CN2C(=O)NC3(CCS(=O)(=O)CC3)C2=O)cc1,i
OC[C@H](Cc1ccccc1)Nc1nc(Oc2ccc3c(c2)CCC3)nc2c1ncn2Cc1ccc(-c2ccccc2)cc1,+
CC(C)(O)C(O)C(=O)OCc1ccc(O[C@@H]2O[C@H](CO)[C@@H](O)[C@H](O)[C@H]2O)cc1 (stereo partly drawn),i
CCCn1c(=O)c2ccc(C(=O)NC3CCCC3)cc2n2c(=O)n(Cc3ccccc3F)nc12,i
CC1=CC(=O)C2C(C)(C)CCC[C@]2(C)[C@H]1CC[C@H](C)CC(=O)O (stereo partly drawn),i
CCOC(=O)C1CCCN(c2nc3c(S(=O)(=O)c4ccc(C)cc4)nnn3c3ccccc23)C1 (stereo not drawn),i
CN(C)C[C@@H]1CN(S(C)(=O)=O)C[C@H]1NC(=O)c1ccc2[nH]ccc2c1,i
Cc1ccc(C)c(NC(=O)[C@@H]2CCCN2S(=O)(=O)c2cccc3cccnc23)c1,i
Cc1ccc(N2C(=O)c3cc4oc(C)cc4n3CC2(C)C(=O)NC2CCCCCC2)c(C)c1 (stereo not drawn),i
Cc1cc2c(cc1Cl)N(C(=O)Nc1ccc(Oc3cccnc3C)nc1)CC2,i
COc1ccc(CCNC(=O)c2cc3n(n2)CC(C)(C(=O)NCc2ccc(C)cc2)N(C)C3=O)c(OC)c1 (stereo not drawn),i
CC1CCN(CCCNC(=O)CCc2nnc3n(Cc4ccccc4)c(=O)c4ccccc4n23)CC1,+
CCCN1C(=O)c2c(C(=O)NCc3ccc(OC)cc3OC)ncn2CC1(C)C(=O)NCc1ccc(C)cc1 (stereo not drawn),i
COCCN(C)C[C@H]1C[C@@H](CO)CN(C(=O)c2ccc(C)c(Cl)c2)C1,i
CCC(C)NC(=O)c1ccc2c(=O)n(C(C)C)c3nn(CC(=O)N(C)c4ccc(F)cc4)c(=O)n3c2c1 (stereo not drawn),i
COc1ccc2cc3n(c2c1)CC(C)(C(=O)NC1CCCCC1)N(C(C)c1ccccc1)C3=O (stereo not drawn),i
CC(=O)NC(Cc1c[nH]c2ccccc(=O)c12)C(=O)O (stereo not drawn),+
COc1ccc(C(=O)Nc2ccc3c(c2)CN(CCc2ccccc2)C(=O)C(C)O3)cc1OC (stereo not drawn),i
Cc1ccc(Cn2c(=O)c3ccccc3n3c(SCC(=O)Nc4ccc(C)cc4)nnc23)cc1,i
C=C1C(=O)O[C@H]2CC(=C)[C@H]3CC[C@@](C)(O)[C@@H]3CC12 (stereo partly drawn),+
Cc1ccc2c(c1)c1c3n2CCN(C(=O)c2ccccc2Cl)C3CCC1 (stereo not drawn),i
COc1ccc(C)cc1NS(=O)(=O)c1cc2c(cc1C)n(C)c(=O)n2C,i
Nc1nc(-n2cc(C(=O)O)c(=O)c3cc(F)c(N4CC(O)C4)c(Cl)c32)c(F)cc1F,+
COc1ccc(N2C(=O)c3cc4ccccc4n3CC2(C)C(=O)NCCC(C)C)c(OC)c1 (stereo not drawn),i
CCc1ccc(/C=C2/SC(=S)NC2=O)cc1,+
SMILES,Methyltransferases
CC(C)CCn1c(=O)c2ccc(C(=O)NC(C)C)cc2n2c(=O)n(CC(=O)Nc3ccccc3F)nc12,i
CCCS(=O)(=O)N1CC(Oc2ccccc2-c2noc(C)n2)C1,i
CCC(=O)N1CCc2cc(Br)c(S(=O)(=O)NCCN3CCN(c4ccccc4F)CC3)cc21,i
COC(=O)C1=CO[C@@H](O[C@@H]2O[C@H](CO)[C@@H](O)[C@H](O)[C@H]2O)[C@H]2[C@@H]1[C@H](O)C[C@]2(C)O,i
CC1=NOC2(CCN(Cc3ccc(N(C)C)cc3)C2)C1 (stereo not drawn),i
CC(C)CNC(=O)c1ccc2c(=O)n(CC(C)C)c3nn(CC(=O)NC4CCCC4)c(=O)n3c2c1,i
CCOc1ccc(N2C(=O)c3cc(-c4ccc(OC)cc4)nn3CC2(C)C(=O)NCc2ccccc2)cc1 (stereo not drawn),i
O=C(NCCc1ccccc1)c1ccc2c(=O)nc3c(-c4ccccc4)n[nH]n3c2c1,i
CCc1ccc(C(=O)NC(Cc2c[nH]c3ccccc23)C(=O)OCC(=O)c2ccc(Br)cc2)cc1 (stereo not drawn),i
CN(CCNC(=O)C1CCCCC(=O)N1Cc1ccccc1)C1CCCCC1 (stereo not drawn),i
NC(=O)N1CCC(CC(=O)N2CCC(C3c4ncc(Br)cc4CCc4cc(Cl)cc(Br)c43)CC2)CC1 (stereo not drawn),+
COc1ccc2nc3n[nH]c(C)c3c(NCCOCCO)c2c1,+
CCC(C)NC(=O)c1ccc2c(=O)n(C(C)C)c3nn(CC(=O)Nc4ccc(C)cc4)c(=O)n3c2c1 (stereo not drawn),i
N#Cc1ccc(-c2cnc3[nH]cc(NC(=O)c4cccnc4)c3c2)cc1,+
CC1(C(=O)NCc2ccccc2)Cn2c(cc3ccccc32)C(=O)N1CCc1ccc(Cl)cc1 (stereo not drawn),i

# Source: PubChem
